In PubChem BioAssay (Tox21):
Inconclusive results are not listed. A call without a number means that no potency is given here. Active and inactive are the calls of the source. Calls come from the whole dose curve.

What follows are molecules tested against Progesterone receptor (Homo sapiens) (UniProt P06401) (assay: qHTS assay to identify small molecule agonists of the progesterone receptor (PR) signaling pathway (AID 1346784; note: nearly all actives have a fitted effect of over 30% in size)). Settings: PR-UAS-bla HEK293T, beta-lactamase FRET ratio, 16 h; series mostly up to 92.4 µM.
Sequence of Progesterone receptor (Homo sapiens) (P06401 whole entry, looked up): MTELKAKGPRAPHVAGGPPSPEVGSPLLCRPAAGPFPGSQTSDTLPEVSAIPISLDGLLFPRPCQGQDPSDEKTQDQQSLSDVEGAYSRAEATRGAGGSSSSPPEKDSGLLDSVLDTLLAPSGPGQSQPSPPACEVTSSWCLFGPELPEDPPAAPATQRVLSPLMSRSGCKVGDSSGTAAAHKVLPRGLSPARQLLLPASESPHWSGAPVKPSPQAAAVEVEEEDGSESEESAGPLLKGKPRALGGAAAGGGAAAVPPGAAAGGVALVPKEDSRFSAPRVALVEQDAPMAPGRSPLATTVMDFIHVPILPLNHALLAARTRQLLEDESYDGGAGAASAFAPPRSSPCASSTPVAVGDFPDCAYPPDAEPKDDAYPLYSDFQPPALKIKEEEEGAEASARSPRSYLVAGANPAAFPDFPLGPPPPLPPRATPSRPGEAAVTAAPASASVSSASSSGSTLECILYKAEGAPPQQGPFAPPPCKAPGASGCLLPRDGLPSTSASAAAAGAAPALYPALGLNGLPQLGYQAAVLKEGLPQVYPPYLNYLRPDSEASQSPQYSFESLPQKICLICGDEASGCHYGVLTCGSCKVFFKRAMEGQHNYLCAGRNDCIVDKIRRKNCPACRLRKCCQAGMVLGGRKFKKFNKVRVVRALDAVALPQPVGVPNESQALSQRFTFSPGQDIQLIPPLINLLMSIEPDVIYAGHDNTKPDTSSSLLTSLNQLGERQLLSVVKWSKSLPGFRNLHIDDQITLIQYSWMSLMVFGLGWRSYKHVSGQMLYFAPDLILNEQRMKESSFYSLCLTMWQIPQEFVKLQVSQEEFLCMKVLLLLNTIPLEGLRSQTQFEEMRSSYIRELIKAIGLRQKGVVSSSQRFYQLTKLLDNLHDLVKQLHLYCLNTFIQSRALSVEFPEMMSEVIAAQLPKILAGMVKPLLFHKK
Description: U.S. Tox21 Program National Center for Advancing Translational Sciences [NCATS] NIH Chemical Genomics Center [NCGC] U.S. Environmental Protection Agency [EPA] National Institutes of Environmental Health Sciences [NIEHS] National Toxicology Program [NTP] U.S. Food and Drug Administration [FDA] […] Endocrine disrupting chemicals (EDCs) and their interactions with steroid hormone receptors like PR causes disruption of normal endocrine function. To identify the compounds that activate PR signaling, a PR-UAS-bla GripTite cell line i.e. PR-UAS-bla HEK 293T (Invitrogen, Carlsbad, CA, USA) containing a beta-lactamase reporter gene under the control of an Upstream Activator Sequence (UAS) was used to screen Tox21 10K compound library.
Tox21 Assay Protocol Summary: PR-UAS-bla HEK 293T cells were dispensed at 3,000 cells/5 uL of assay medium containing 2% charcoal stripped FBS per well into black wall/clear-bottom 1536-well plates using a Multidrop Combi (ThermoFisher Scientific, Waltham, MA) dispenser. After the assay plates were incubated at a 37C and 5% CO2 for 6hr, 23 nL of compounds dissolved in DMSO, positive controls or DMSO only was transferred to the assay plate by a Pintool station (Kalypsys, San Diego, CA). The plates were incubated at 37C and 5% CO2 for 16hr. Then 1 uL of LiveBLAzer B/G FRET substrate was added using a BioRAPTR FRD (Flying Reagent Dispenser, Aurora Discovery, San Diego, CA). After the plates were incubated at room temperature for 2 hours, fluorescence intensity was measured by an Envision plate reader (PerkinElmer, Shelton, CT).
Potency is the fitted concentration of half-maximal effect.

Row | SMILES | Potency | activation
1 | C[C@H]1C[C@H]2[C@@H]3CCC4=CC(=O)C=C[C@]4(C)[C@@]3(Cl)[C@@H](O)C[C@]2(C)[C@@]1(O)C(=O)CO | 23.7 nM (active) | 
2 | CCCCC | inactive | 
3 | O=C1[C@H]2CCCC[C@H]2C(=O)N1CCCCN1CCN(c2nsc3ccccc23)CC1 | inactive | 
4 | CCCCc1nc2cccnc2n1Cc1ccc(-c2ccccc2-c2nnn[nH]2)cc1 | inactive | 
5 | CCOC(=O)COC(=O)c1cc(Oc2ccc(C(F)(F)F)cc2Cl)ccc1[N+](=O)[O-] | inactive | 
6 | NC(=O)C(c1ccccc1)(c1ccccc1)[C@@H]1CCN(CCc2ccc3c(c2)CCO3)C1 | inactive | 
7 | CNC(=O)CN(CCN(CCN(CC(=O)[O-])CC(=O)NC)CC(=O)[O-])CC(=O)[O-].O.[Gd+3] | inactive | 
8 | CCN(CC)c1ccc(C(=C2C=CC(=[N+](CC)CC)C=C2)c2cc(S(=O)(=O)O)ccc2S(=O)(=O)[O-])cc1 | inactive | 
9 | CCCCC1=NC2(CCCC2)C(=O)N1Cc1ccc(-c2ccccc2-c2nn[nH]n2)cc1 | inactive | 
10 | C/C=C/C(=O)CC |  | 0.707% [at 19 µM] (inactive)
11 | CCO[Si](CCCCl)(OCC)OCC | inactive | 
12 | C=CCOC(=O)CCC1CCCCC1 | inactive | 
13 | C#Cc1cccc(Nc2ncnc3cc(OCCOC)c(OCCOC)cc23)c1 | inactive | 
14 | CC[N+](C)(CC)CCOC(=O)C(O)(c1ccccc1)C1CCCCC1 (stereo not given) | inactive | 
15 | COc1cccc(N(C)C(=S)Oc2ccc3c(c2)CCCC3)n1 | inactive | 
16 | O=C1c2ccccc2S(=O)(=O)N1CCCCN1CCN(c2ncccn2)CC1 | inactive | 
17 | COC(C)(C)CCO | inactive | 
18 | CC(C)CC(=O)C1C(=O)c2ccccc2C1=O | inactive | 
19 | O=S(c1cc(Cl)cc(Cl)c1O)c1cc(Cl)cc(Cl)c1O | inactive | 
20 | CC1=CC[C@H](C(C)C)C=C1 | inactive | 

Row | SMILES | Potency | activation
21 | CCOC(=O)C(F)(F)F | inactive | 
22 | CCCCCCCC#N | inactive | 
23 | O=C(O)CC(=O)C(=O)O | inactive | 
24 | NCC(=O)CCC(=O)O | inactive | 
25 | O=C1C(O)=C(O)C(=O)C(O)=C1O | inactive | 
26 | Cc1[nH]c(C)c(Cl)c(=O)c1Cl |  | 2.04% [at 19 µM] (inactive)
27 | Nc1ccc(S(=O)(=O)Nc2ccccc2)cc1 | inactive | 
28 | COC(=O)c1ccc(I)cc1S(=O)(=O)NC(=O)Nc1nc(C)nc(OC)n1 | inactive | 
29 | C/C(=C(\CCOP(=O)(O)O)SC(=O)c1ccccc1)N(C=O)Cc1cnc(C)nc1N |  | -0.857% [at 8.39 µM] (inactive)
30 | C/C=C(/C(=C/C)c1ccc(OC(C)=O)cc1)c1ccc(OC(C)=O)cc1 | inactive | 
31 | Nc1cccc(S(=O)(=O)c2cccc(N)c2)c1 | inactive | 
32 | COc1cc(Cl)c(OC)cc1N | inactive | 
33 | CCCCO | inactive | 
34 | O=C(O)c1ccc(S(=O)(=O)O)cc1C(=O)O | inactive | 
35 | Nc1ccc(N)c2c1C(=O)c1ccccc1C2=O | inactive | 
36 | COc1cc2c(cc1OC)C(C(C(=O)N(CCc1ccc(OC)c(OC)c1OC)CCc1ccc(OC)c(OC)c1OC)c1ccccc1)=NCC2 (stereo not given) | inactive | 
37 | c1ccc(C(O[C@H]2CCCN(CCc3ccc4c(c3)OCO4)C2)c2ccccc2)cc1 | inactive | 
38 | O[C@@H](COc1cccc2ncccc12)CN1CCN(C2c3ccccc3[C@@H]3[C@H](c4ccccc42)C3(F)F)CC1 (stereo not given in full) | inactive | 
39 | Nc1cc(C(=O)O)c(O)c(S(=O)(=O)O)c1 | inactive | 
40 | Cc1cc(C(=O)O)ccc1[N+](=O)[O-] | inactive | 
